Reference: the supplement of paper PMC6411743
± gives the standard deviation of the averaged measurements. Targets with the largest changes are over-represented here; the source holds about 6,200 in all.

Assays:
Test in all cases: NP40-soluble protein abundance relative to vehicle (solubility fold change) (ratio); higher = more soluble protein in presence of AMP-PNP
KIAA0319L = molecular target: T1, KIAA0319L (UniProt Q8IZA0)
T1 sequence (whole entry): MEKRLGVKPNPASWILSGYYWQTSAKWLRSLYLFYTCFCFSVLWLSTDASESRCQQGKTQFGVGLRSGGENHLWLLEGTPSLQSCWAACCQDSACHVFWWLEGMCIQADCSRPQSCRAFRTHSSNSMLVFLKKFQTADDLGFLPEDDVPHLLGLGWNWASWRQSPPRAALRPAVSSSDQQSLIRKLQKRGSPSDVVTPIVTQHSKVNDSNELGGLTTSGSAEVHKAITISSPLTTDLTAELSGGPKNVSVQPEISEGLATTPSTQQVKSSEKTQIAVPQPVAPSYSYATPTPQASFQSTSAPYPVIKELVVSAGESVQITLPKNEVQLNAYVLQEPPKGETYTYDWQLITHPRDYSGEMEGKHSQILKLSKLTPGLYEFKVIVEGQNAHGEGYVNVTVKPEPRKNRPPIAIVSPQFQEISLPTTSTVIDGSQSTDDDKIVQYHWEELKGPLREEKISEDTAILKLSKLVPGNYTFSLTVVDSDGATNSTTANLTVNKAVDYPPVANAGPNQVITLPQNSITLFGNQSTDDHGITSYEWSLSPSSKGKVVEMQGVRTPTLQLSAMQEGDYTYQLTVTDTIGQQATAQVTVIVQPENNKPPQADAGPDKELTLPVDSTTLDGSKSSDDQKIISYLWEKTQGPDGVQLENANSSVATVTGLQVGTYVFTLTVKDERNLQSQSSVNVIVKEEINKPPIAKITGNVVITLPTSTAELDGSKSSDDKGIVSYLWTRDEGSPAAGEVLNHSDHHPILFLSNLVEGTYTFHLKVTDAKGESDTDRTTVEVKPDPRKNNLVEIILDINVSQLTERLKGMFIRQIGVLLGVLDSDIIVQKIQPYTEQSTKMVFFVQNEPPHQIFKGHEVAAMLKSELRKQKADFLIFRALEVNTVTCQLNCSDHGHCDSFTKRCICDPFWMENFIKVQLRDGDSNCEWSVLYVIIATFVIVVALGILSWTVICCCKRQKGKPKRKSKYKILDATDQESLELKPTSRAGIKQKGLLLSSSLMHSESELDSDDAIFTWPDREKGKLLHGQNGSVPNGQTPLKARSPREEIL
Method in brief: (§1)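 Crude Jurkat lysate, prepared by Dounce homogenisation, was exposed to eight concentrations from 0.1 to 10 mM for 10 min at room temperature and then 3 min at 37 °C. Solubilisation used 0.8% NP40 with benzonase for 60 min at 4 °C, followed by ultracentrifugation and TMT labelling of the supernatant for LC-MS/MS. After vsn normalisation of intensities, each value is the fold change against the detergent-processed vehicle within each replicate, across three independent experiments.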

NUFIP2 = molecular target: T2, NUFIP2 (UniProt Q7Z417)
T2 sequence (whole entry): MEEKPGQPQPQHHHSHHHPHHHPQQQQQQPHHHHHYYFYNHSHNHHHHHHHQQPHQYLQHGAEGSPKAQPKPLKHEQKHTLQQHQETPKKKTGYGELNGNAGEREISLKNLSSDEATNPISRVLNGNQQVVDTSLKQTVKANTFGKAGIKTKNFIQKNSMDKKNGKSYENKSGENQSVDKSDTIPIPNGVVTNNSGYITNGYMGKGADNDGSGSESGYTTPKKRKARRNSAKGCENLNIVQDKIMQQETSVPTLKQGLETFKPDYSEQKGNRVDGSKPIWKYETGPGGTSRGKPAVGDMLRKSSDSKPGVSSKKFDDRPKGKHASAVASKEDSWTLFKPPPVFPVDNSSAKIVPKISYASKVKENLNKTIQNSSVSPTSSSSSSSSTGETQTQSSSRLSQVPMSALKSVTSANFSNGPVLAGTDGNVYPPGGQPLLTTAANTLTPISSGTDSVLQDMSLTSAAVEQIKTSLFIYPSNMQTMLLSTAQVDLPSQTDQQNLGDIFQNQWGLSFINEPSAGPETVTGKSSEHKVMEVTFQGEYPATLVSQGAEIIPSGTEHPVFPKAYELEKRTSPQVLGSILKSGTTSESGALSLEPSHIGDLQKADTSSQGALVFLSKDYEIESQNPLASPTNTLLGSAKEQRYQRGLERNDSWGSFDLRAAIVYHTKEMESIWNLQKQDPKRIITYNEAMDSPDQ
Method in brief: as §1

PINX1 = molecular target: T3, PINX1 (UniProt Q96BK5)
T3 sequence (whole entry): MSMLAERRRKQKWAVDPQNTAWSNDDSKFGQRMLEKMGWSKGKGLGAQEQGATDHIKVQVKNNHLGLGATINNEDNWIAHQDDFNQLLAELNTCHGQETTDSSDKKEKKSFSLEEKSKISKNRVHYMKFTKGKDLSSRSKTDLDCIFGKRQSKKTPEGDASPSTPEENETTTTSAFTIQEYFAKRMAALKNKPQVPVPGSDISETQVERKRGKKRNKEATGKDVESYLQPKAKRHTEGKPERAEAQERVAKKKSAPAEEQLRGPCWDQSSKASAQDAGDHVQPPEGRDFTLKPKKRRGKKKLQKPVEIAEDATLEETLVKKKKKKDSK
Method in brief: as §1

TTF1 = molecular target: T4, TTF1 (UniProt Q15361)
T4 sequence (whole entry): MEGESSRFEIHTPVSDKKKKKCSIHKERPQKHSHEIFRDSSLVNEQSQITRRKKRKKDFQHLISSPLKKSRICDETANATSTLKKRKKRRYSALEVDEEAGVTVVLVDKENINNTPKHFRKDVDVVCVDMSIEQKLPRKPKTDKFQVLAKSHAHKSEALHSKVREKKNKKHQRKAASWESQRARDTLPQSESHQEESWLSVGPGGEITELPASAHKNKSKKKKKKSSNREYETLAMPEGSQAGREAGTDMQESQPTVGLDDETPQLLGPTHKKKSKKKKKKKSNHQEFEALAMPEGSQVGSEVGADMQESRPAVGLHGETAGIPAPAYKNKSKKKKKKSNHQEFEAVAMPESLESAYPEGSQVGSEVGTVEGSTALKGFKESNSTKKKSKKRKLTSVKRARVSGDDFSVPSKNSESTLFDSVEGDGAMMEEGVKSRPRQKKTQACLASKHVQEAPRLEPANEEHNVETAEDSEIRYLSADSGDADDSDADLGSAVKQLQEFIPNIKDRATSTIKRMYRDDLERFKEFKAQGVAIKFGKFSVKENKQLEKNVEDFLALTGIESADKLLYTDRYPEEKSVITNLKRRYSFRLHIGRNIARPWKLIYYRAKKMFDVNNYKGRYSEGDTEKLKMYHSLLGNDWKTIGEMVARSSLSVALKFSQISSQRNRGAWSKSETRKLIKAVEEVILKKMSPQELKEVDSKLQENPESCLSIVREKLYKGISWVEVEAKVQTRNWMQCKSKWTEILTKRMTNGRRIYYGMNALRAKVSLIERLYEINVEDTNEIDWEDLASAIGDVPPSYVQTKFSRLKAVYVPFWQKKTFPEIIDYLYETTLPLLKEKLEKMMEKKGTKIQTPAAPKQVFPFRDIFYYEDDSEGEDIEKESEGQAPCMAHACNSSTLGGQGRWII
Method in brief: as §1

UniProt Q147X3|Q147X3-2 = molecular target: T5, UniProt Q147X3|Q147X3-2
T5 sequence (whole entry): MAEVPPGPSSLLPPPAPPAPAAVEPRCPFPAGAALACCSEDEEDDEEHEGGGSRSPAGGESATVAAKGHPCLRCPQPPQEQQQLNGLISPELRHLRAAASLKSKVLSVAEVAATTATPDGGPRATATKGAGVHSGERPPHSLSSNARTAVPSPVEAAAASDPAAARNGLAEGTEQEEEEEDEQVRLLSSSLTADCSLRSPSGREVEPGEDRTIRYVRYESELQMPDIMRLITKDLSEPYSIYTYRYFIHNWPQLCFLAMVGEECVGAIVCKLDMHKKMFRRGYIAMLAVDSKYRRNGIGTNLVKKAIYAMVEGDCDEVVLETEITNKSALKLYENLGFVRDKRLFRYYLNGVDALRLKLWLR
Method in brief: as §1

Work on `Nc1ncnc2c1ncn2[C@@H]1O[C@H](COP(=O)(O)OP(=O)(O)NP(=O)(O)O)[C@@H](O)[C@H]1O` [adenylyl imidodiphosphate] yielded an NP40-soluble protein abundance (KIAA0319L; concentration: 1mM) of 1.01 ± 0.014, an NP40-soluble protein abundance (KIAA0319L; concentration: 2mM) of 1.03 ± 0.033 and an NP40-soluble protein abundance (KIAA0319L; concentration: 4mM) of 0.977 ± 0.025. It also gave an NP40-soluble protein abundance (KIAA0319L; concentration: 6mM) of 0.969 ± 0.034, an NP40-soluble protein abundance (KIAA0319L; concentration: 8mM) of 0.976 ± 0.017 and an NP40-soluble protein abundance (KIAA0319L; concentration: 10mM) of 0.9945 ± 0.0054. For the same molecule, the NP40-soluble protein abundance (NUFIP2; concentration: 1mM) was 1.11 ± 0.029, the NP40-soluble protein abundance (NUFIP2; concentration: 2mM) was 1.22 ± 0.066 and the NP40-soluble protein abundance (NUFIP2; concentration: 4mM) was 1.24 ± 0.023. For the same molecule, the NP40-soluble protein abundance (NUFIP2; concentration: 6mM) was 1.26 ± 0.14, the NP40-soluble protein abundance (NUFIP2; concentration: 8mM) was 1.27 ± 0.14 and the NP40-soluble protein abundance (NUFIP2; concentration: 10mM) was 1.37 ± 0.12. It also gave an NP40-soluble protein abundance (PINX1; concentration: 1mM) of 1.15 ± 0.053, an NP40-soluble protein abundance (PINX1; concentration: 2mM) of 1.27 ± 0.034 and an NP40-soluble protein abundance (PINX1; concentration: 4mM) of 1.36 ± 0.09. The NP40-soluble protein abundance (PINX1; concentration: 6mM) was 1.51 ± 0.057, the NP40-soluble protein abundance (PINX1; concentration: 8mM) was 1.59 ± 0.083 and the NP40-soluble protein abundance (PINX1; concentration: 10mM) was 1.8 ± 0.079. For the same molecule, the NP40-soluble protein abundance (TTF1; concentration: 1mM) was 0.967 ± 0.024, the NP40-soluble protein abundance (TTF1; concentration: 2mM) was 0.963 ± 0.024 and the NP40-soluble protein abundance (TTF1; concentration: 4mM) was 0.957 ± 0.025. The NP40-soluble protein abundance (TTF1; concentration: 6mM) was 0.96 ± 0.046, the NP40-soluble protein abundance (TTF1; concentration: 8mM) was 0.912 ± 0.02 and the NP40-soluble protein abundance (TTF1; concentration: 10mM) was 0.949 ± 0.045. The NP40-soluble protein abundance (UniProt Q147X3|Q147X3-2; concentration: 1mM) was 0.992 ± 0.016, the NP40-soluble protein abundance (UniProt Q147X3|Q147X3-2; concentration: 2mM) was 0.971 ± 0.025 and the NP40-soluble protein abundance (UniProt Q147X3|Q147X3-2; concentration: 4mM) was 1.01 ± 0.059. It also gave an NP40-soluble protein abundance (UniProt Q147X3|Q147X3-2; concentration: 6mM) of 1.03 ± 0.046, an NP40-soluble protein abundance (UniProt Q147X3|Q147X3-2; concentration: 8mM) of 0.99 ± 0.023 and an NP40-soluble protein abundance (UniProt Q147X3|Q147X3-2; concentration: 10mM) of 1 ± 0.025.
